Screen size: about 2,500 compounds; about 1,100 (44%) were called active. The set was probably picked from earlier hits. The list shows a part of the results. Unmarked numbers belong to inactive results.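 How the source made its calls: active means inhibition above 50% at 4 µM in the single-point screen; inactive means inhibition of 50% or less.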
test: TNF-a-driven NF-kB reporter inhibitors, primary screen, selectivity assay for NOD1/NOD2 signaling inhibitor project, cell-based, HEK293T NF-kB-Luc, luminescence (AID 1852); details: TNF-a induced, 14 h, at 4 µM, active compounds read high

Compound	inhibition
Cc1cc(NC(=O)c2ccc(C)s2)n(-c2nc3ccccc3[nH]2)n1	31.1%
Cc1ccc(C(=O)O/N=C(\N)c2ccccn2)c(C)c1	61.4% (active)
Cc1ccc(-c2ccc(=O)n(Cc3ccc(F)cc3)n2)cc1	-22.8%
Cc1ccc(NC(=O)c2ccccc2NS(=O)(=O)c2ccc(F)cc2)cc1S(=O)(=O)N1CCCCC1	81.2% (active)
Cc1ccc(C(=O)Nc2ccccc2-c2ccccc2)cc1[N+](=O)[O-]	75.4% (active)
CSc1ncc(C(=O)Nc2cccc(S(N)(=O)=O)c2)n1-c1ccccc1	8.6%
CN(Cc1ccccc1)S(=O)(=O)c1nnc(NC(=O)c2ccc(F)cc2)s1	74.3% (active)
O=C(COC(=O)c1ccccc1C(=O)c1ccc(Cl)c([N+](=O)[O-])c1)NC1CC1	73.1% (active)
C/C(=N/NC(=S)Nc1cccc(C)c1)c1cccc([N+](=O)[O-])c1	6.4%
COc1ccc(CNC(=O)c2c(C)oc3c2C(=O)c2ccccc2C3=O)cc1	100% (active)
Cc1cccc(CS(=O)(=O)c2ncc(Cl)c(C(=O)Nc3nnc(C(C)C)s3)n2)c1	84.2% (active)
COc1ccc(NS(=O)(=O)c2cccc(NC(=O)c3ccc(S(=O)(=O)N4CCCCCC4)cc3)c2)cc1	90.7% (active)
C/C(CC(=O)Nc1cccnc1)=N\NC(=O)c1ccc([N+](=O)[O-])c(Cl)c1	15.3%
COc1ccc(CCN2CC(C(=O)N(C)CC(=O)Nc3cccc(F)c3)CC2=O)cc1OC (configuration not stated)	21.5%
COc1cccc(C(=O)/C=C/Nc2ccc(S(=O)(=O)Nc3cccc(C(C)=O)c3)cc2)c1	46.2%
CN1/C(=C\C=[N+](C)c2ccccc2)C(C)(C)c2ccccc21	49.5%
COc1ccccc1[C@@H]1C(c2cccc(C)c2)=NN(c2ccccc2)[C@H]1C(=O)N1CCOC1=O	-11.7%
CC1=C(CO)C(=O)OC([C@@H](C)C2CC[C@H]3C4C[C@H]5O[C@]56[C@@H](O)C=CC(=O)[C@]6(C)C4CC[C@]23C)C1 (some centres not stated)	89.9% (active)
COc1cc(/C=C/c2ccc3cccc(O)c3n2)ccc1O	105% (active)
Fc1ccc(NC(=S)NNc2ncc(C(F)(F)F)cc2Cl)c(F)c1	49.4%
Cc1ccc(S(=O)(=O)c2cc3ccccc3oc2=O)cc1	29.7%
Cc1ccc(-c2nnc(SCC(=O)Nc3ccccc3F)o2)cc1	37.8%
Oc1c(CN2CCN(c3ccccc3)CC2)cc(Br)c2cccnc12	15.7%
Cc1cc(C(=O)CCl)c(C)n1CCc1ccc(F)cc1	55.6% (active)
CN(Cc1ccc(F)cc1)S(=O)(=O)c1nnc(NC(=O)c2ccccc2)s1	21%
O=C(CCN1C(=O)c2ccc([N+](=O)[O-])cc2C1=O)Nc1ccc(O)cc1C(=O)O	-3.9%
Cc1ccc(Cc2c(C)c(C#N)c3[nH]c4ccccc4n3c2=O)cc1	74.6% (active)

Source: PubChem BioAssay AID1852 (Sanford-Burnham Center for Chemical Genomics, 2009)
